In the library only some 6.2% were active in any assay of this set; here they are far more common.
NTR1 ag: agonists of human NTR1, primary screen, imaging, U2OS cells, beta-arrestin-GFP, high content; Neurotensin receptor type 1 (Homo sapiens), P30989; NTR1-U2OS beta-arrestin-GFP spot imaging, agonist mode; activation, % at 20 µM; 0.17% of 330,000 active; AID 493036, 2011;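 active = activation at or above 40% of the spot to cytoplasm intensity ratio, with at least 20 cells analyzed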
Mot1-301 SUMO: yeast Mot1-301 growth rescue at high temperature, primary screen, SUMOylation pathway inhibitor project, S. cerevisiae, ATP luminescence, 38.5C; S. cerevisiae Mot1-301 growth rescue; percent above DMSO median, 100 means doubled; growth rescue, % at 18.8 µM; 1% of 320,000 active;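 active = every valid replicate shows activation above 250% relative to neutral control wells; inactive = the rest, any valid replicate at or below 250%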
GRIN3A LBD mod: binders of NR3A ligand-binding domain, primary screen, biophysical, differential scanning fluorimetry, uHTS. Tm shift relative to glycine control, % at 25 µM. Glutamate receptor ionotropic, NMDA 3A (GRIN3A) ligand-binding domain. AID 1259313, 2017. NR3A LBD differential scanning fluorimetry, Tm shift; 0% = protein alone, 100% = glycine-bound protein. 2.5% of 340,000 active;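 active = melting temperature shift of at least 10% of the positive control shift, at one fixed dose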
Cardio protect: cardioprotection against H2O2-induced cell death, primary screen, uHTS, H9c2 cells, ATPLite luminescence | H9c2 cardiomyocytes, H2O2 injury protection, 2 h | protection from H2O2 cell death, % at 20 µM | 0.63% of 360,000 active;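 active = compounds giving at least 50% protection of heart cells from peroxide-induced death in the single-dose screen, raw or plate-pattern-corrected value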
AHR activator: AHR activators, primary screen, cell-based, luminescence, luciferase reporter, human. AID 2796, 2010. activation, % at 5 µM. 2.5% of 320,000 active. AHR-responsive luciferase reporter cells. Aryl hydrocarbon receptor (Homo sapiens), P35869; in the data active = activation above about 47%
Target sequence (P35869 whole entry, looked up): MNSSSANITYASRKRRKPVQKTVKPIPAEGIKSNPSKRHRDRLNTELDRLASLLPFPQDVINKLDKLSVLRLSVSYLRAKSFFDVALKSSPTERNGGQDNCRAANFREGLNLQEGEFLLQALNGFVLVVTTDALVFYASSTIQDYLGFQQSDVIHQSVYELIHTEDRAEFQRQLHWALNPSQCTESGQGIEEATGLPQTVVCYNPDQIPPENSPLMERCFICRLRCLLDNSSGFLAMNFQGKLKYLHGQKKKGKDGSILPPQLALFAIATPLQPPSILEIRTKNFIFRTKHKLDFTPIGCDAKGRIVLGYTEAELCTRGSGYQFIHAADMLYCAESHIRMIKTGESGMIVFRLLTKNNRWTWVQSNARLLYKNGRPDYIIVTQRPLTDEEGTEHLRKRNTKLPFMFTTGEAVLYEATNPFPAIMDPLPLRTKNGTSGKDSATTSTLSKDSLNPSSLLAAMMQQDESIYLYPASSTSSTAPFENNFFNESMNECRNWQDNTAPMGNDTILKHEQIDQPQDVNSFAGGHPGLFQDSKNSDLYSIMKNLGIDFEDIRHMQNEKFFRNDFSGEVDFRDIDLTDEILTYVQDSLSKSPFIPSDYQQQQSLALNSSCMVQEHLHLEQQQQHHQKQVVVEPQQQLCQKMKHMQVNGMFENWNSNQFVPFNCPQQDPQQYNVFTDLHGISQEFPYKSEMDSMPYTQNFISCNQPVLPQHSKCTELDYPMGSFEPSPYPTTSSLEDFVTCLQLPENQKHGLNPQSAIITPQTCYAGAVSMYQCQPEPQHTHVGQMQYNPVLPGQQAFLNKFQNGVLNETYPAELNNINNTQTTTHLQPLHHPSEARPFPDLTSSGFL
AI-2 QS mod: Vibrio harveyi AI-2 quorum sensing modulators, primary screen, JMH597 strain, luminescence/OD600 ratio | Vibrio harveyi JMH597 AI-2 luminescence/OD600 ratio, 9 h; active compounds read low; strain lacks LuxN and CqsS sensors; 0 = neutral-control median | activity change, % at 7.5 µM | 0.4% of 300,000 active | AID 2094, 2009; in the data active = activity change below about -75%, passing the limit was not always enough;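 also: luminescence divided by OD600 gain over 9 h not by final OD600 alone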
Each line names hits and unclear results; the compound was inactive in the other large screens.

N#Cc1cnn2cc(-c3ncc(C(F)(F)F)cc3Cl)cnc12	Cardio protect 59.1
COc1ccc(CN2C(=O)C(CC(=O)NCC3CCCCC3)CC(C(=O)N(C(C)C)C(C)C)=C2C)cc1 (stereo not given)	none (no result: NTR1 ag, Mot1-301 SUMO, GRIN3A LBD mod, AHR activator, AI-2 QS mod)
C/C(=N\NC(=O)c1nnn(-c2nonc2N)c1CN1CCC(C)CC1)c1ccc(Br)cc1	none (no result: NTR1 ag, Mot1-301 SUMO, GRIN3A LBD mod, AHR activator, AI-2 QS mod)
C=CCNC(=O)c1onc(CSc2cccc(Cl)c2)c1C(=O)O	none
O=C(Nc1ccc(Cl)c(Cl)c1)c1csc(-c2ccccc2)n1	AHR activator 74.0
CCCCCCc1cc2cc(C(=O)Nc3ccccc3)c(=O)oc2cc1O	GRIN3A LBD mod 17
O=C(CSc1nnc(-c2ccncc2)n1Cc1ccco1)Nc1ccccc1Cl	none
O=C(Nc1cc(Cl)ccc1-n1cncn1)c1cc(F)c(F)c(F)c1F	AHR activator 55.8
COc1ccc(CN2C(=O)c3cccnc3C2=O)cc1S(=O)(=O)NC(C)C	none
CCOC(=O)C(=CNc1ccc(N2CCCCC2)c(S(=O)(=O)Nc2ccccc2OC)c1)C(=O)OCC	none (no result: NTR1 ag, Mot1-301 SUMO, AHR activator, AI-2 QS mod)
Cc1cc(-n2c(SCc3ccccc3F)nc3n[nH]c(C)c3c2=N)ccc1Cl	AHR activator 55.5
Cc1ccc(NC(=O)CCC(=O)NNC(=O)COc2ccccc2)cc1C	AHR activator 68.0
O=C(NCCc1nc2ccccc2[nH]1)c1cc([N+](=O)[O-])cc([N+](=O)[O-])c1	GRIN3A LBD mod 11
Clc1ccccc1OCCCOc1cccc2cccnc12	none
c1ccc(-n2nnc(-c3nccs3)n2)cc1	AHR activator 54
COC(=O)c1cccc(NC(=O)/C=C/c2cccc([N+](=O)[O-])c2)c1	GRIN3A LBD mod 17
O=C1c2ccccc2C(=O)N1CCCCON1C(=O)c2ccccc2C1=O	none
Cc1cc(C(=O)N2CCC2(C)C(=O)NCCC#N)nn1C (stereo not given)	none (no result: NTR1 ag, Mot1-301 SUMO, GRIN3A LBD mod, AHR activator, AI-2 QS mod)
Cc1cccc(NC(=O)c2cc(S(=O)(=O)N(C)c3ccc(F)cc3)ccc2Cl)n1	none
CCCCCCN1C[C@@H](O)[C@H](n2cc(COC(=O)c3ccccc3)nn2)C[C@@H]1c1ccc(C)cc1	none (no result: NTR1 ag, Mot1-301 SUMO, GRIN3A LBD mod, AHR activator, AI-2 QS mod)
COC(=O)c1sccc1NC(=O)Nc1cccc(F)c1	GRIN3A LBD mod 10
Cn1cnnc1SCc1ccc(C(=O)N=Nc2c(O)n(Cc3ccc(Cl)cc3)c3ccccc23)cc1	Cardio protect 54
Cn1cnc(S(=O)(=O)N2CCCCC2c2cc(C(=O)Nc3ccc(F)c(Cl)c3)no2)c1 (stereo not given)	none (no result: NTR1 ag, Mot1-301 SUMO, GRIN3A LBD mod, AHR activator, AI-2 QS mod)
C/C=C/c1ccc(OCCN2CCc3ccccc3C2)c(OC)c1	none
c1ccc(COc2ccc(-c3sc(Nc4ccccc4)n[n+]3-c3ccccc3)cc2)cc1	AHR activator 80 (no result: GRIN3A LBD mod, Cardio protect)
Cc1sc2nc(SCc3ccc(C(=O)O)cc3)n(Cc3ccco3)c(=O)c2c1C	none
Cc1c(C(=O)N2CCNCC2)oc2ccccc12	none (no result: AHR activator)
Nc1ncnc(Nc2ccc(F)c(Cl)c2)n1	none
CCNS(=O)(=O)c1ccc(NC(=S)NCc2ccco2)cc1	none
CC(OC(=O)Cc1n[nH]c(=O)c2ccccc12)C(=O)Nc1cccc([N+](=O)[O-])c1 (stereo not given)	Cardio protect 58
O=C(O)/C=C/c1cccc(NC(=O)Nc2ccc([N+](=O)[O-])cc2)c1	GRIN3A LBD mod 18
CCOP(=O)(OCC)C(NC(=O)Nc1ccc(C)c(Cl)c1)c1ccccc1 (stereo not given)	GRIN3A LBD mod 23.8
O=C(N/N=C/c1cc([N+](=O)[O-])ccc1Cl)c1cnccn1	none
CCOC(=O)c1c(C)n(CCOc2ccccc2)c2ccc(O)cc12	AHR activator 51
CCCCN1CC(COCc2ccccc2)Oc2cccc(F)c2S1(=O)=O (stereo not given)	GRIN3A LBD mod 14 (no result: NTR1 ag, Mot1-301 SUMO, AHR activator, AI-2 QS mod)
Cc1nc2ccccc2c(=O)[nH]1	Cardio protect 68.7
CC(C)NC(=S)Nc1c(N)[nH]c(=O)[nH]c1=O	Mot1-301 SUMO 343
CC(C)(C)NS(=O)(=O)c1ccc(Oc2ncc(C(F)(F)F)cc2Cl)cc1	none
O=C(O)c1cnn(-c2ccccc2)c1-c1ccncc1	Mot1-301 SUMO 321.8
COc1ccccc1NCC(O)Cn1c2ccccc2c2ccccc21 (stereo not given)	GRIN3A LBD mod 11
COC(=O)c1ccc(NC(=O)c2sc3nc(-c4ccccc4)cn3c2C)cc1	GRIN3A LBD mod 28
CCc1noc(C)c1C(=O)NCCN1C(=O)S/C(=C\c2ccccc2F)C1=O	none (no result: NTR1 ag, Mot1-301 SUMO, GRIN3A LBD mod, AHR activator, AI-2 QS mod)
O=C(CNC(=O)c1cccc(F)c1)N/N=C/c1ccc([N+](=O)[O-])s1	AI-2 QS mod -148
COc1ccc(NC(=S)N(Cc2cccc(Br)c2)CC2CCC(C(=O)O)CC2)cc1 (stereo not given)	GRIN3A LBD mod 12
CCc1c(C)c(C#N)c2[nH]c3ccccc3n2c1=S	GRIN3A LBD mod 10.9, AHR activator 58.7
Cc1nnc(NC(=O)c2ccc(-c3ccc([N+](=O)[O-])cc3)o2)s1	none
O=C(N/N=C/c1ccccn1)c1cccc(S(=O)(=O)Nc2ccccc2Cl)c1	none
O=C1c2ccccc2-c2onc3ccc(NCCCn4ccnc4)c1c23	AHR activator 60 (no result: Cardio protect)
C/C(NCCc1ccc(O)cc1)=C1/CCOC1=O	none (no result: NTR1 ag, Mot1-301 SUMO, GRIN3A LBD mod, AHR activator, AI-2 QS mod)
COc1ccc(OC)c(Nc2nc(=O)c3cccnc3s2)c1	none (no result: NTR1 ag, Mot1-301 SUMO, AHR activator, AI-2 QS mod)
Cc1cccc(NC(=O)CN2C(=O)NC3(CCCC3)C2=O)n1	none
CC(=O)NS(=O)(=O)c1ccc(NC(=O)c2ccc(Cl)cc2[N+](=O)[O-])cc1	none
C(=N\Nc1nc2ccccc2[nH]1)/c1ccc2c(c1)OCO2	none (no result: NTR1 ag, Mot1-301 SUMO, AHR activator)
CCCCON1C(=O)c2cccc3cccc(c23)C1=O	AHR activator 56
Cc1[nH]c(=S)[nH]c(=O)c1CCC1OCCO1	GRIN3A LBD mod 14
O=[N+]([O-])c1cccc(/C(=N/N=C/c2ccccc2Br)C23CN4CN(CN(C4)C2)C3)c1	AHR activator 67
COc1ccccc1NS(=O)(=O)c1cccc(C(=O)N/N=C(/C)c2ccc(-n3ccnc3)cc2)c1	none (no result: NTR1 ag, Mot1-301 SUMO, AHR activator, AI-2 QS mod)
O=C(Nc1ccnn1C1CCN(C2CCOCC2)CC1)c1cccc(F)c1	none
CC(NC(=O)c1ccccc1F)c1nnc(SCC(=O)Nc2nnc(C3CC3)s2)n1C (stereo not given)	none (no result: GRIN3A LBD mod)
CN(C(=O)COC(=O)c1cncc(Br)c1)C1CCCCC1	none (no result: AI-2 QS mod)
COc1ccccc1-n1c(SCC(=O)Nc2cc(C)on2)nc2c([nH]c3ccccc32)c1=O	AHR activator 67.6
